According to PubChem BioAssay (Tox21):
“And” between values parts separate entries of the source, which are not always exact repeats. Equal values may be shown once. Records with an inconclusive call do not appear. Some structures have more than one record in an assay (separate samples or runs), and their calls can disagree. The source made the active and inactive calls. The call rests on the fitted dose curve; in most records, active means well fitted curve in the direction sought with a large enough effect in the repeat runs; inconclusive means weak or mixed curves; inactive means no such curve, though single readings can be large; an effect the other way counts as inactive or inconclusive.

Experiments:
[1] = molecular target: Cytochrome P450 2D6 (Homo sapiens) (UniProt P10635); experiment: Cytochrome P450 Family 2 Subfamily D Member 6 (CYP2D6) small molecule antagonists: luciferase reporter qHTS assay (AID 1671196); further: nearly all actives have a fitted effect of over 50% in size; on activity change, negative = inhibition: series mostly up to about 120 µM
Cytochrome P450 2D6 (Homo sapiens), sequence (P10635 whole entry, looked up): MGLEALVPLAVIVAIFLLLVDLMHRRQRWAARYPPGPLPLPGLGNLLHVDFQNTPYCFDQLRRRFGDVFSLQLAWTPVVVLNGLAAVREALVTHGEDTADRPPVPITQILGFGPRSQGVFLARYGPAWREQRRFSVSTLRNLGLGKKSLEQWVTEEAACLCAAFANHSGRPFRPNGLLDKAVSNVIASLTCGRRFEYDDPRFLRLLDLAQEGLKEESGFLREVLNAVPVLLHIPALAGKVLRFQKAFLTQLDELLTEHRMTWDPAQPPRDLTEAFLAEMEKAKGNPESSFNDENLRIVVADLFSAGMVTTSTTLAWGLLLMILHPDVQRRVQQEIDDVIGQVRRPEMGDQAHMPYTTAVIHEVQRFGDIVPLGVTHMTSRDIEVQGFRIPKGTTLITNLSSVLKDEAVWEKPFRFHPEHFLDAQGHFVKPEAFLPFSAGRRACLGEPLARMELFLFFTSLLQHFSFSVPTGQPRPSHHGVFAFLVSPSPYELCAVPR
Outline: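 CYP2D6 activity was followed as luminescence from its luciferin product after a 1 h NADPH-driven reaction at room temperature. Enzyme-substrate mix and compound were pre-incubated for 10 min, and the signal was read 20 min after adding detection reagent.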

[2] = molecular target: Cytochrome P450 2C19 (Homo sapiens) (UniProt P33261); experiment: Cytochrome P450 Family 2 Subfamily C Member 19 (CYP2C19) small molecule antagonists: luciferase reporter qHTS assay (AID 1671197); further: nearly all actives have a fitted effect of over 65% in size; on activity change, negative = inhibition: series mostly up to about 120 µM
Cytochrome P450 2C19 (Homo sapiens), sequence (P33261 whole entry, looked up): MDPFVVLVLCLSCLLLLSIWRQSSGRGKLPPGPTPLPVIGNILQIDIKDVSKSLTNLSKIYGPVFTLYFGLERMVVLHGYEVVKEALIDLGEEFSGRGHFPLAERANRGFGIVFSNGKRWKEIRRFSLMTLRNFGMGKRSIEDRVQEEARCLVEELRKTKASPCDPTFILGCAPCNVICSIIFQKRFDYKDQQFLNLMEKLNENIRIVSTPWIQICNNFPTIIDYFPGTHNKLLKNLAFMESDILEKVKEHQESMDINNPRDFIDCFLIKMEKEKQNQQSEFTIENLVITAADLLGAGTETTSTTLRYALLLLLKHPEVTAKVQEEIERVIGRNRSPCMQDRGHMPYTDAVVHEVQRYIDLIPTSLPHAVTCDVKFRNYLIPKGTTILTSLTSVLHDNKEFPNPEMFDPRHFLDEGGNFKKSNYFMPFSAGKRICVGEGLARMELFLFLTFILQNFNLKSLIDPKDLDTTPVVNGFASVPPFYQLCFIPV
Outline: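 First, compounds are pinned into enzyme-substrate mix and held 10 min at room temperature. Second, NADPH regeneration solution is added and plates incubate 1 h at 37C. Third, detection reagent is added and luminescence read after 20 min.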

[3] = molecular target: Cytochrome P450 2C9 (Homo sapiens) (UniProt P11712); experiment: Cytochrome P450 Family 2 Subfamily C Member 9 (CYP2C9) small molecule antagonists: luciferase reporter qHTS assay (AID 1671198); further: nearly all actives have a fitted effect of over 50% in size; on activity change, negative = inhibition: series mostly up to about 120 µM
Cytochrome P450 2C9 (Homo sapiens), sequence (P11712 whole entry, looked up): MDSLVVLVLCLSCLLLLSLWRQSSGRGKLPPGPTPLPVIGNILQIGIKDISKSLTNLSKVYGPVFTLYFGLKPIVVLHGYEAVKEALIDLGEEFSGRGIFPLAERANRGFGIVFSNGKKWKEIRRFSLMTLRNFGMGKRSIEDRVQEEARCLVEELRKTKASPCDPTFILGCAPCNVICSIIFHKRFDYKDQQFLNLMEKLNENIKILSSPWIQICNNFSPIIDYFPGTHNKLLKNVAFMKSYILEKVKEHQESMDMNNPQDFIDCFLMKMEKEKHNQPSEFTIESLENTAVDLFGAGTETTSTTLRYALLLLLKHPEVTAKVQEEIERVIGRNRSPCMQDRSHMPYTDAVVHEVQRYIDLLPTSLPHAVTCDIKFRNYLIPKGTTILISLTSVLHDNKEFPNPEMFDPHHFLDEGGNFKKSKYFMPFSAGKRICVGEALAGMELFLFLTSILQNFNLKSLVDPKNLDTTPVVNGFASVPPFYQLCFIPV
Outline: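 CYP2C9 activity was measured with a P450-Glo proluciferin substrate. Enzyme–substrate mix was held with compound for 10 min at room temperature, then NADPH regeneration solution was added for 1 h at 37C. Luciferin product was read as luminescence.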

[4] = molecular target: Cytochrome P450 1A2 (Homo sapiens) (UniProt P05177); experiment: Cytochrome P450 Family 1 Subfamily A Member 2 (CYP1A2) small molecule antagonists: luciferase reporter qHTS assay (AID 1671199); further: nearly all actives have a fitted effect of over 50% in size; on activity change, negative = inhibition: series mostly up to about 120 µM
Cytochrome P450 1A2 (Homo sapiens), sequence (P05177 whole entry, looked up): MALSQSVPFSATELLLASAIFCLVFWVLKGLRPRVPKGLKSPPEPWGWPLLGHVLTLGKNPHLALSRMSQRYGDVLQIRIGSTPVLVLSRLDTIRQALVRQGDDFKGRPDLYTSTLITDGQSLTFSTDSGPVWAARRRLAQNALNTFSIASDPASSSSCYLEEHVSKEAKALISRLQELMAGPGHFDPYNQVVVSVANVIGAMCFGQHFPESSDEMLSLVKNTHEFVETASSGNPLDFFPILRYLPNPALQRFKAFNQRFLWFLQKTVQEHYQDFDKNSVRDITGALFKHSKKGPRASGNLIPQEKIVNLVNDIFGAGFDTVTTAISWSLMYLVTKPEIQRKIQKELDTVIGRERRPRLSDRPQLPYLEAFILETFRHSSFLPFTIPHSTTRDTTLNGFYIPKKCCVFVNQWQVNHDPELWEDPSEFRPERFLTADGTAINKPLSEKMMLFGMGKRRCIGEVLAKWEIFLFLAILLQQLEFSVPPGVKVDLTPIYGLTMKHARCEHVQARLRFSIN
Outline: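 Luminescence from luciferin formed by CYP1A2 from a proluciferin substrate, read 20 min after detection reagent. Compound was pre-incubated 10 min with enzyme-substrate, and reaction started with NADPH regeneration solution for 1 h at room temperature; furafylline control.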

[5] = molecular target: Voltage-gated inwardly rectifying potassium channel KCNH2 (Homo sapiens) (UniProt Q12809); experiment: Human Ether-a-go-go-Related Gene (hERG) channel small molecule antagonists: fluorescence cell-based qHTS assay (AID 1671200); further: nearly all actives have a fitted effect of over 50% in size; on activity change, negative = inhibition: series mostly up to about 77 µM
Voltage-gated inwardly rectifying potassium channel KCNH2 (Homo sapiens), sequence (Q12809 whole entry, looked up): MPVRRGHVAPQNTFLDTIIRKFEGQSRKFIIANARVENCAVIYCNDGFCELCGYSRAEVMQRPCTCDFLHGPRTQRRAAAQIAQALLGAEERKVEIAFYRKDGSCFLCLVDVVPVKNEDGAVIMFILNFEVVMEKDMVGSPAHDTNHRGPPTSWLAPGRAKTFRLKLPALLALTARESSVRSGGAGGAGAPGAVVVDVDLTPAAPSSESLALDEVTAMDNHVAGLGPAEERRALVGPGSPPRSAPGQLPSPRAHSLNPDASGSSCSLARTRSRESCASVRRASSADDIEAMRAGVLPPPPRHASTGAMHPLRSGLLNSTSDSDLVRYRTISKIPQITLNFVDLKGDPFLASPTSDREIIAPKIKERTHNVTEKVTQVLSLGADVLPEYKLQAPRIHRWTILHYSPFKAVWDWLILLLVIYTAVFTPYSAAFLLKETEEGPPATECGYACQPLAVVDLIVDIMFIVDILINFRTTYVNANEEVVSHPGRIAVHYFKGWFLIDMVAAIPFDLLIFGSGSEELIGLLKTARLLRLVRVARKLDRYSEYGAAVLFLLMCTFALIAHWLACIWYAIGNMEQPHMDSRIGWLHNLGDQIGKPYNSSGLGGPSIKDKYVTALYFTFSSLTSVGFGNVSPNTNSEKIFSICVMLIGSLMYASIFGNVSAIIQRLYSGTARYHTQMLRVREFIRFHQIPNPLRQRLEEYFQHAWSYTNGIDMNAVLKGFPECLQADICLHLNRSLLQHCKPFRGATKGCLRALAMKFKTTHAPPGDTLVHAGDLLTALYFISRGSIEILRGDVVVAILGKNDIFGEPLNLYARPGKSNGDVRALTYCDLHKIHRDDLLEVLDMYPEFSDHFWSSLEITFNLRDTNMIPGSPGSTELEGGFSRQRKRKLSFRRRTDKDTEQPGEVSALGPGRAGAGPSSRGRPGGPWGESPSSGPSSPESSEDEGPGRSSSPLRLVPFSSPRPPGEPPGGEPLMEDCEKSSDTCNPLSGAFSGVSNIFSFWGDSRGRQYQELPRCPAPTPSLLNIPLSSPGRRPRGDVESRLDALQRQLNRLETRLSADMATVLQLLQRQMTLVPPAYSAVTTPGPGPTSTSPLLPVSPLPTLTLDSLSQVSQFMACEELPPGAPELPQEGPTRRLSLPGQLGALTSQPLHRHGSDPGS
Outline: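 Thallium flux as potassium surrogate: FluxOR II dye loaded 1 h at room temperature into hERG-expressing U2OS cells, then stimulus buffer added after 10 min. Kinetic 480 nm excitation/540 nm emission read, 2 min.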

[6] = molecular target: Cytochrome P450 3A4 (Homo sapiens) (UniProt P08684); experiment: Cytochrome P450 Family 3 Subfamily A Member 4 (CYP3A4) small molecule antagonists: luciferase reporter qHTS assay (AID 1671201); further: nearly all actives have a fitted effect of over 50% in size; on activity change, negative = inhibition: series mostly up to about 120 µM
Cytochrome P450 3A4 (Homo sapiens), sequence (P08684 whole entry, looked up): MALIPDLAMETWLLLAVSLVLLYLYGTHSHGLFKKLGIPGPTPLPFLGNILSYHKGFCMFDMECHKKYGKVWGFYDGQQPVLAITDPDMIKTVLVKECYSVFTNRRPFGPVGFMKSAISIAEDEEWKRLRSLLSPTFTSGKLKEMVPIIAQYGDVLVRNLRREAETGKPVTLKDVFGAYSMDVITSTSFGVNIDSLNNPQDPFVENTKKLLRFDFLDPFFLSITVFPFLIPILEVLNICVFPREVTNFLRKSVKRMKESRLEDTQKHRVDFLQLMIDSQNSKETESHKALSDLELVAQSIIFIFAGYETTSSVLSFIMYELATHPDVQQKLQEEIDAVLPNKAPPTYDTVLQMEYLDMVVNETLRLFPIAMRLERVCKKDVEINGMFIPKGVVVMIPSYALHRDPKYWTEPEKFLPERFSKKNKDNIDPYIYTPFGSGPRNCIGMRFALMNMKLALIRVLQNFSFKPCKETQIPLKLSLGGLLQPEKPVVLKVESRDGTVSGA
Outline: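 Recombinant human CYP3A4 converts a proluciferin substrate to luciferin over 1 h at room temperature after NADPH regeneration solution is added (compound preincubated 10 min); detection reagent stops reaction, luminescence read 20 min later as relative units.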
On the % scale 0 is the no-effect control and ±100 the full control effect; potency means the concentration at half of the fitted maximal effect.

C=Cc1ccc(C)cc1
inactive: Potency [1] | Potency [2] | Potency [3] | Potency [4] | Potency [5] | Potency [6]

CCOC(=O)n1ccn(C)c1=S
inactive: Potency [1] | Potency [2] | Potency [3] | Potency [5] | Potency [6]
39.9 µM (active) and inactive: Potency [4]

NCCCCCCN
inactive: Potency [2] | Potency [3] | Potency [4] | Potency [5] | Potency [6]
active: Potency [1] 32 µM and 35.6 µM

O=C(O)c1ccc(S(=O)(=O)N(Cl)Cl)cc1
35.8 µM (active) and inactive: Potency [1]
inactive: Potency [2] | Potency [3] | Potency [4] | Potency [5] | Potency [6]

CCO[Si](CCCN)(OCC)OCC
inactive: Potency [1] | Potency [2] | Potency [3] | Potency [4] | Potency [5] | Potency [6]

O=C1c2ccccc2CCc2ccccc21
inactive: Potency [1] | Potency [5] | Potency [6]
active: Potency [2] 18.2 µM and 7.76 µM | Potency [3] 36.3 µM | Potency [4] 1.45 µM and 1.62 µM

CCNC(=S)NCC
inactive: Potency [1] | Potency [2] | Potency [3] | Potency [5] | Potency [6]
active: Potency [4] 44.8 µM

O=C(O)c1ccc(C(=O)O)c(C(=O)O)c1
inactive: Potency [1] | Potency [2] | Potency [3] | Potency [4] | Potency [5] | Potency [6]

CNC(=S)N(C)C
inactive: Potency [1] | Potency [2] | Potency [3] | Potency [4] | Potency [5] | Potency [6]

CC(=O)OCc1ccco1
70.6 µM (active) and inactive: Potency [2]
inactive: Potency [1] | Potency [3] | Potency [4] | Potency [5] | Potency [6]

OC1C(O)C(O)C(O)C(O)C1O (stereo unspecified)
inactive: Potency [1] | Potency [2] | Potency [3] | Potency [4] | Potency [5] | Potency [6]

C=CC(C)CCCC(C)(C)O (stereo unspecified)
inactive: Potency [2] | Potency [3] | Potency [6]
43.6 µM (active) and inactive: Potency [5]
active: Potency [1] 31.7 µM | Potency [4] 39.8 µM

C[C@]12CC[C@@H]3c4ccc(O)cc4CC[C@H]3[C@@H]1C[C@@H](O)[C@@H]2O
31.7 µM (active) and inactive: Potency [4]
inactive: Potency [1] | Potency [2] | Potency [3] | Potency [5] | Potency [6]

COc1ccc([N+](=O)[O-])cc1N
active: Potency [2] 35.7 µM and 79.6 µM | Potency [3] 40.1 µM and 63.3 µM | Potency [4] 22.5 µM and 31.7 µM | Potency [6] 35.7 µM and 35.6 µM
inactive: Potency [1] | Potency [5]

CCc1ccccc1CC
inactive: Potency [1] | activity change, negative = inhibition [2] 2.36% [at 23.6 µM] | Potency [3] | activity change, negative = inhibition [4] -28.6% [at 23.6 µM] | Potency [5] | Potency [6]

O=C1CCCC1
inactive: Potency [1] | Potency [2] | Potency [3] | Potency [4] | Potency [5] | Potency [6]

CC(C)CC(=O)CC(C)CC(C)C (stereo unspecified)
inactive: Potency [1] | Potency [3] | Potency [4] | Potency [5] | Potency [6]
79.2 µM (active) and inactive: Potency [2]

CC(CCl)OP(=O)(OC(C)CCl)OC(C)CCl (stereo unspecified)
inactive: Potency [1] | Potency [5]
active: Potency [2] 35.7 µM and 21.1 µM | Potency [3] 40 µM and 59.5 µM | Potency [4] 28.3 µM and 14.9 µM

CC1(C)NC(=O)NC1=O
inactive: Potency [1] | Potency [2] | Potency [3] | Potency [5] | Potency [6]
active: Potency [4] 35.8 µM

O=C(O)Cn1c(=O)n(Cc2ccc(Br)cc2F)c(=O)c2ccc(Cl)cc21
79.6 µM (active) and inactive: Potency [4]
inactive: Potency [1] | Potency [2] | Potency [5] | Potency [6]
active: Potency [3] 31.7 µM and 15.5 µM

CCCCCCCCCCCC(=O)OC
inactive: Potency [1] | Potency [2] | Potency [3] | Potency [4] | Potency [5] | Potency [6]

CCCCCCCCCCO
inactive: Potency [1] | Potency [2] | Potency [3] | Potency [5] | Potency [6]
inactive and 31.7 µM (active): Potency [4]

C[Si]1(C)O[Si](C)(C)O[Si](C)(C)O[Si](C)(C)O1
inactive: Potency [1] | Potency [2] | Potency [3] | Potency [4] | Potency [5] | Potency [6]

COCCCN
inactive: Potency [1] | Potency [2] | Potency [3] | Potency [4] | Potency [5] | Potency [6]

COc1ccc(N)c(C)c1
inactive: Potency [5]
active: Potency [1] 8.9 µM and 31.7 µM | Potency [2] 39.8 µM and 39.9 µM | Potency [3] 35.4 µM and 63.3 µM | Potency [4] 15.8 µM and 12.6 µM | Potency [6] 31.6 µM

CCCCCCO
inactive: Potency [1] | Potency [2] | Potency [3] | Potency [4] | Potency [5] | Potency [6]

CC(O)CC(C)(C)O (stereo unspecified)
inactive: Potency [1] | Potency [2] | Potency [3] | Potency [4] | Potency [5] | Potency [6]

CC(=O)Oc1ccc(C)cc1
inactive: Potency [1] | Potency [2] | Potency [3] | Potency [4] | Potency [5] | Potency [6]

CC(C)=CCl
inactive: Potency [2] | Potency [3] | Potency [4] | Potency [5] | Potency [6]
10.1 µM (active) and inactive: Potency [1]

CCCCCCCO
72 µM (active) and inactive: Potency [2]
inactive: Potency [1] | Potency [3] | Potency [4] | Potency [5] | Potency [6]

COC(=O)c1cccnc1
inactive: Potency [1] | Potency [2] | Potency [3] | Potency [4] | Potency [5] | Potency [6]

Cc1ccc([N+](=O)[O-])cc1S(=O)(=O)O
inactive: Potency [5] | Potency [6]
active: Potency [1] 39.2 µM | Potency [2] 35.6 µM | Potency [3] 56.4 µM
inactive and 63.3 µM (active): Potency [4]

N#Cc1ccccc1
inactive: Potency [1] | Potency [2] | Potency [3] | Potency [4] | Potency [5] | Potency [6]

C=CC[N+](C)(C)CC=C
56.8 µM (active) and inactive: Potency [2]
inactive: Potency [1] | Potency [3] | Potency [4] | Potency [5] | Potency [6]

O=C(O)c1cc2ccccc2cc1O
active: Potency [2] 35.3 µM and 79.6 µM | Potency [3] 62.8 µM and 56.4 µM | Potency [4] 39.9 µM
inactive: Potency [1] | Potency [5] | Potency [6]

CNC(=O)Oc1ccc2c(c1)[C@]1(C)CCN(C)[C@@H]1N2C
71 µM (active) and inactive: Potency [3]
inactive: Potency [4] | Potency [5] | Potency [6]
active: Potency [1] 564 nM and 977 nM
25.2 µM (active) and inactive: Potency [2]

Brc1ccc(Br)c(Br)c1
inactive: Potency [1] | Potency [2] | Potency [3] | Potency [4] | Potency [5] | Potency [6]

CCCCCCCCCCCCCCCC(=O)OC(C)C
inactive: Potency [1] | Potency [2] | Potency [3] | Potency [4] | Potency [5] | Potency [6]

O=C1C(c2[nH]c3ccccc3c2O)=Nc2ccccc21
inactive: Potency [1] | Potency [2] | Potency [3] | Potency [5] | Potency [6]
inactive and 34.7 µM (active): Potency [4]

CC(=O)c1ccc(O)cc1
inactive: Potency [1] | Potency [2] | Potency [3] | Potency [4] | Potency [5] | Potency [6]

Nc1ccc(Cl)c(N)c1
inactive: Potency [1] | Potency [5]
active: Potency [2] 11.3 µM and 20 µM | Potency [4] 40 µM and 35.6 µM | Potency [6] 11.3 µM and 31.7 µM

OCc1cccc(Oc2ccccc2)c1
inactive: Potency [5] | Potency [6]
active: Potency [1] 28.7 µM | Potency [2] 10.2 µM and 22.4 µM | Potency [3] 56.4 µM | Potency [4] 20.3 µM and 39.9 µM

CCCCCCC=O
inactive and 17.8 µM (active): Potency [1]
inactive: Potency [4] | Potency [5] | Potency [6]
active: Potency [2] 40.8 µM and 39.9 µM

COc1ccc(OC)cc1
40.7 µM (active) and inactive: Potency [2]
inactive: Potency [1] | Potency [3] | Potency [5] | Potency [6]

CC(C)c1cccc(C(C)C)c1
inactive: Potency [1] | Potency [3] | Potency [4] | Potency [5] | Potency [6]

CC(=O)OCc1ccccc1
inactive: Potency [2] | Potency [3] | Potency [4] | Potency [5] | Potency [6]

O=C(OCC1CCC2OC2C1)C1CCC2OC2C1 (stereo unspecified)
active: Potency [3] 71 µM
16.6 µM (active) and inactive: Potency [1]
inactive: Potency [2] | Potency [5]

C=CCCCCCCCCC(=O)O
active: Potency [3] 39.9 µM
inactive: Potency [1] | Potency [2] | Potency [4] | Potency [5] | Potency [6]

Cc1ccc(C(C)C)c(O)c1
inactive: Potency [1] | Potency [5] | Potency [6]
active: Potency [2] 71 µM and 34.7 µM | Potency [4] 31.7 µM and 15.5 µM

c1ccc2c(c1)Cc1ccccc1-2
inactive and 35.6 µM (active): Potency [2]
inactive: Potency [1] | Potency [5] | Potency [6]
inactive and 39.9 µM (active): Potency [3]
active: Potency [4] 25.6 µM and 7.96 µM
